Assay outcomes: PubChem, National Center for Advancing Translational Sciences (NCATS)
HT1080 IDH1KD tx = toxicity to HT-1080 IDH1 knockdown cells (counter line). Potency, µM (series often up to 46.1 µM), usual class: cytotoxic. HT-1080 IDH1 knockdown viability, ATP luminescence, 48 h. AID 686971. 360,000 tested, 2% active
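After a 2 h attachment period, IDH1KD HT-1080 cells took pin-transferred compound for 48 h at 37 °C; ATP-based luminescence after 10 min room-temperature reagent incubation reported viability.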
MCF10A rerep = induces DNA re-replication in MCF 10a normal breast cells | MCF 10A DNA re-replication, Hoechst nuclear intensity, 48 h | Potency, µM (top dose mostly 46.1 µM), usual class: activators | 350,000 tested, 2.9% active; further: nearly all actives have a fitted effect of over 50% in size
KB-3-1 cytotox = KB-3-1 parental cell cytotoxicity. 400,000 tested, 1.4% active. KB-3-1 viability, CellTiter-Glo ATP luminescence, 72 h. AID 1347075. Potency, µM (top dose mostly 46.1 µM), hits mostly cytotoxic; further: nearly all actives have a fitted effect of over 60% in size
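Parental KB-3-1 viability, qHTS format: 72 h compound exposure, 37 °C; CellTiter-Glo; media-only wells and DMSO plates as controls; concentration-effect fits on corrected data.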
SW480 rereplic = DNA re-replication induction in SW480 cells; SW480 DNA re-replication, Hoechst DNA content imaging, 48 h; Potency, µM (series often up to 46.1 µM), usual class: activators; 340,000 tested, 1.8% active; further: nearly all actives have a fitted effect of over 55% in size
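Image-based read-out: total Hoechst fluorescence of nuclei (405 nm excitation, 500-530 nm emission), with hits raising the fraction of high-intensity nuclei. SW480 colon cells incubated 48 hr with compounds at 37 C.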
KB-V1 cytotox = kills drug-selected multidrug resistant KB-V1 cells | KB-V1 MDR cells viability, CellTiter-Glo, 72 h | 400,000 tested, 3.4% active | Potency, µM (doses to about 46.1 µM), hits mostly cytotoxic | AID 1347076; further: nearly all actives have a fitted effect of over 60% in size
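Potencies derive from concentration-effect curves fitted to normalized luminescence (CellTiter-Glo) of KB-V1 cells treated for 72 h at 37 degrees C in phenol-red-free DMEM containing 10% FBS.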
HT1080NT lethal = kills 2HG-producing HT-1080-NT fibrosarcoma cells; HT-1080-NT fibrosarcoma viability, CellTiter-Glo ATP luminescence, 48 h; 360,000 tested, 1.6% active; Potency, µM (doses to about 46.1 µM), hits mostly cytotoxic;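 further: NT is the 2HG producing partner of a matched IDH1 knockdown line; nearly all actives have a fitted effect of over 55% in size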
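Compounds were tested in concentration-response format on HT-1080-NT cells for 48 hours at 37 degrees C. Cell viability came from CellTiter-Glo luminescence; curves were classified by r2, response magnitude and activity.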
Numbers stand for hits; i = inactive; ? = inconclusive; nt = not tested or not shown; [ ] = dose if it differs, or a comment. The list is not random: actives were taken first. Their share in the collection is about 7.9%. The call rests on the fitted dose curve; in most records, active means well fitted curve in the direction sought with a large enough effect; inconclusive means small, poorly fitted or top-dose-only effect, or another doubt; inactive means no such curve, though single readings can be large; an effect the other way counts as inactive or inconclusive.

SMILES	HT1080 IDH1KD tx	MCF10A rerep	KB-3-1 cytotox	SW480 rereplic	KB-V1 cytotox	HT1080NT lethal
Cc1ccc(NC(=O)COC(=O)c2ccc3ncsc3c2)c(C)c1	i	nt	i	nt	?	i
COc1ccccc1NC(=O)CSCc1nc2ccccc2[nH]1	i	i	i	i	21µM	i
COc1ccc(NC(=O)CCNC(=O)c2ccc([N+](=O)[O-])cc2)cc1S(=O)(=O)N1CCOCC1	i	i	i	i	i	i
Cc1ccc2nc(SCC(=O)c3cc(C)n(C)c3C)[nH]c2c1	i	i	i	i	i	i
COc1ccc(C2CN=NC23CCc2ccccc2C3=O)cc1 (stereo not given)	16µM	?	?	i	?	?
CNC(=O)CC1C(=O)N(Cc2ccccc2)C(=S)N1NC(=O)c1cccc(F)c1 (stereo not given)	i	i	i	i	20.6µM	i
O=C1N/C(=N\N=C\c2cccs2)SC1Cc1ccc(Cl)cc1Cl (stereo not given)	?	i	7.3µM	i	?	?
CCN(Cc1cccc(S(=O)(=O)O)c1)c1ccc(C(=C2C=CC(=[N+](CC)Cc3cccc(S(=O)(=O)O)c3)C=C2)c2ccc(O)cc2S(=O)(=O)O)cc1	nt	nt	i	nt	i	nt
O=C1[C@@H]2CSC(c3ccc(Cl)cc3)N2C(=O)N1c1ccccc1 (stereo not given in full)	nt	nt	i	nt	i	nt
CCOc1cc(N2CCOCC2)c(OCC)cc1NC(=O)c1cccc(S(=O)(=O)N2CCOCC2)c1	?	i	i	i	15µM	i
CCOc1ccc(CN(C)C(=O)CCl)cc1	?	?	?	16µM	?	?
COc1cc(NC(=O)CSc2nnc3ccccn23)cc(OC)c1OC	i	nt	i	nt	i	i
COc1ccc2cc(CN(CC3CCCO3)S(=O)(=O)c3ccccc3)c(=O)[nH]c2c1 (stereo not given)	i	i	i	i	21µM	i
CC1=C(C(=O)Nc2cccc(C(F)(F)F)c2)C(c2ccccn2)n2ncnc2N1 (stereo not given)	nt	nt	i	nt	i	nt
COc1cccc(CNC(=O)CN2C(=O)N(c3cccc(Cl)c3)S(=O)(=O)c3ccccc32)c1OC	nt	nt	i	nt	i	nt
CCOc1ccccc1C=C1SC(=S)NC1=O	i	18µM	i	i	i	i
COc1cccc(N2CCN(C(=O)c3ccc(CS(=O)c4ccc(Cl)cc4)o3)CC2)c1 (stereo not given)	1.84µM	?	8.2µM	?	?	?
O=Cc1ccc(O)c2ncccc12	3.7µM	1.6µM	6.5µM	7.3µM	?	2.3µM
Cc1ccc(C#N)c(SCc2nnc(-c3ccc(Cl)cc3)o2)n1	i	0.731µM	i	2.31µM	11.6µM	i
Cc1ccc(S(=O)(=O)ON2C(=O)c3ccccc3C2=O)c(C)c1	?	13µM	i	?	i	?
Cc1ccc(-c2csc(NC(=O)Cn3cnc4c3c(=O)n(C)c(=O)n4C)n2)cc1C	i	21µM	i	i	i	i
COc1ccc(NC(=O)CN(C)C(C)C(=O)N2CCCCC2)cc1 (stereo not given)	i	i	i	i	12µM	?
Cc1cccc(Oc2ccc3c(c2)Oc2ccccc2NC3=O)c1	nt	nt	i	nt	i	nt
Cn1c(=O)[nH]c(=O)c2c1nc([N+](=O)[O-])n2Cc1ccccc1	3.3µM	2.1µM	?	i	?	2.6µM
CCCN(CC(=O)Nc1ccccc1C)C(=O)c1nn(CC)c(=O)c2ccccc12	i	i	i	i	8.2µM	i
SMILES	HT1080 IDH1KD tx	MCF10A rerep	KB-3-1 cytotox	SW480 rereplic	KB-V1 cytotox	HT1080NT lethal
O=[N+]([O-])c1ccc2nc(-c3ccc(Cl)cc3)n(OCc3ccccc3)c2c1	i	i	i	i	i	i
Cc1cccc(CCn2c(=O)c3ccccc3n(CC(=O)Nc3ccccc3F)c2=O)c1	nt	nt	i	nt	i	nt
c1ccc(-c2n[nH]c(-c3ccccn3)n2)cc1	5.8µM	i	i	?	?	8.2µM
COc1ccc(-c2cc(C(F)(F)F)nc(N3CCN(C)CC3)n2)cc1	?	?	?	i	12µM	?
Cc1cc(NC(=O)CSc2ccc3c(c2)OCCO3)no1	i[9.24 µM]	i	i	i	i	i
Cc1cc(Br)ccc1NC(=O)CCS(=O)(=O)c1cccc2nsnc12	nt	nt	i	nt	i	nt
CC(C)Nc1nc(N)c(C(=O)C23CC4CC(CC(C4)C2)C3)s1	i	23.1µM	i	i	i	i
Cc1ccc(C)c(N2CCN(C(=O)c3ccc4nc(-c5ccco5)c(-c5ccco5)nc4c3)CC2)c1	?	?	18.4µM	18.4µM	?	?
CN(C)CCNC(=O)COc1cccc2c1OC(C)(C)C2	i	i	i	i	i	i
Cc1ccc(S(=O)(=O)NCc2ccncc2)cc1C	23µM	i	?	i	i	i
CC1(C(=O)NCC2CC2)Cc2c(-c3ccccc3)ccnc2O1 (stereo not given)	i	nt	i	nt	i	i
CC1=C(C(=O)Nc2ccccc2)C(c2cccs2)n2nc(SCc3ccccc3F)nc2N1 (stereo not given)	nt	nt	i	nt	i	nt
CC(C)C[C@@H]1CC2=C(C(=O)OC(C)(C)O2)[C@H](c2ccc(Cl)cc2)O1	i	nt	i	nt	i	i
Cc1ccc(C)c(SCC(=O)Nc2cccnc2Cl)c1	i	1.6µM	i	i	i	i
CCOc1ccc(CCNC(=O)CCc2c(C)nc3c(c(C)nn3-c3ccccc3)c2C)cc1OCC	nt	nt	i	nt	i	nt
Cc1ccc(CSc2nnc(-c3cccs3)n2C)cc1	i	i	i	i	i	i
Cc1cc(C(c2nnnn2Cc2ccccc2)N2CCOCC2)c(C)n1-c1ccc2c(c1)OCO2 (stereo not given)	10µM	i	i	i	i	?
CC(C)N1CCC(N2CCN(C3CCCC3)CC2CCO)CC1 (stereo not given)	i	i	i	i	i	i
O=[N+]([O-])c1ccc(CS(=O)c2ccccc2)cc1 (stereo not given)	i	i	i	i	?	i
COc1ccc(Br)cc1CNC(=O)c1cnc2sc(N3CCC(C)CC3)nn2c1=O	nt	nt	?	nt	i	nt
CCOC(=O)C1CCN(S(=O)(=O)c2cc3c4c(c2)CC(=O)N4CCC3)CC1	nt	nt	i	nt	i	nt
O=C(c1ccc(CS(=O)Cc2ccc(Cl)cc2)o1)N1CCN(C2CCCCC2)CC1 (stereo not given)	i	nt	i	nt	i	i
CCN(CC)c1ccc2cc(C(=O)NNC(=O)c3ccc(S(=O)(=O)N4CCCCC4)cc3)c(=O)oc2c1	i	?	i	2.9µM	2.6µM	i
CCCCn1nnnc1C(c1cc2ccccc2o1)N1CCCN(C(=O)OC(C)(C)C)CC1 (stereo not given)	i	nt	i	nt	?	?
COc1cc(F)ccc1-c1cc(C(=O)NCc2ccc(C(F)(F)F)cc2)[nH]n1	i	nt	i	nt	i	i
C#CCN(C1CCCC1)S(=O)(=O)C=C	nt	nt	?	nt	i	nt
